Test results published in PubChem BioAssay (EPA / NIEHS).
Records with an inconclusive call do not appear. Calls of active or inactive are those of the source. How the source made its calls: active means hit-call score of the fitted dose curve at least 0.9, where 1 is the maximum; inconclusive means response in the unintended direction; inactive means score below 0.9.

Test: CCTE_Simmons_CellTiterGLO_HEK293T: Viability Assessment in CCTE's Assays for Thyroperoxidase (TPO) Inhibition, Simmons Lab (AID 2283665);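 on AC50: cells exposed to compound for 24 h before readout; actives reduce ATP signal below DMSO vehicle meaning cytotoxicity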
Outline: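 HEK293T cells in DMEM with 1% FBS, dosed 24 h at 37C with 8 concentrations, 5 nM–87.5 uM final, 0.5% DMSO. ATP measured by CellTiter Glo luminescence; loss of signal vs DMSO, three biological replicates.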

With `Cc1ccc(S(=O)(=O)NC(=O)NN2CCCCCC2)cc1` as the compound, how does the outcome read?
The outcome was “inactive”.

Which outcome does the source give for `c1ccc2cc3ccccc3cc2c1` here?
The outcome was “inactive”.

With `CCc1ccc(O)c(C(C)(C)C)c1` as the compound, how does the AC50 read?
Its AC50 is 12.6 µM (active).

For `CCCCCCCCCCCCCCCCOS(=O)(=O)O`, which AC50 is on record?
Its AC50 is 26.7 µM (active).

For `C=CCc1cc(S(=O)(=O)c2ccc(O)c(CC=C)c2)ccc1O`, which AC50 is on record?
Its AC50 is 79.5 µM (active).

For `Cn1cc[nH]c1=S`, which outcome is on record?
Its outcome is “inactive”.

With `NNC(=O)c1ccncc1` as the compound, how does the outcome read?
The outcome was “inactive”.

For `NC(=O)N(O)[C@@H]1COc2cc(OCc3ccccc3)ccc21`, which outcome is on record?
Its outcome is “inactive”.

For `C[C@@H](Oc1ccc(CNC(=O)c2cccnc2Oc2ccc3c(c2)OCO3)c(F)c1)C(=O)O`, which outcome is on record?
Its outcome is “inactive”.

For `COS(C)(=O)=O`, which outcome is on record?
The outcome was “inactive”.

For `O=C(NO)C1(NS(=O)(=O)c2ccc(Oc3ccc(F)cc3)cc2)CCOCC1`, which outcome is on record?
The outcome was “inactive”.

With `CCn1nc(C)c2c1C(=O)NCC(c1ccc(O)cc1)=N2` as the compound, how does the outcome read?
Its outcome is “inactive”.

With `Cc1cccc(O)c1C` as the compound, how does the outcome read?
The outcome was “inactive”.

Test: Tanguay_ZF_120hpf_TR_legacy: (Legacy) Oregon State University Tanguay Lab 120 Hour Post-fertilization zebrafish Assay for Touch Response (AID 2283667)
Outline: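 5D WT embryos; static exposure to 120 hpf, 28C, sealed/dark; DMSO 0.64% v/v final. TR scored present/absent; dead embryos excluded. Pos ctrl 5uM trimethyltin chloride.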

With `CCCC(CCC)C(=O)O` as the compound, how does the outcome read?
The outcome was “inactive”.

For `CC(C)c1nnc2ccc(-c3ocnc3-c3cc(F)ccc3F)cn12`, which outcome is on record?
Its outcome is “inactive”.

Which outcome does the source give for `OC[C@H]1O[C@@H]2O[C@H]3[C@H](O)[C@@H](O)[C@@H](O[C@H]4[C@H](O)[C@@H](O)[C@@H](O[C@H]5[C@H](O)[C@@H](O)[C@@H](O[C@H]6[C@H](O)[C@@H](O)[C@@H](O[C@H]7[C@H](O)[C@@H](O)[C@@H](O[C@H]1[C@H](O)[C@H]2O)O[C@@H]7CO)O[C@@H]6CO)O[C@@H]5CO)O[C@@H]4CO)O[C@@H]3CO` here?
Its outcome is “inactive”.

Which outcome does the source give for `CCCCN1C(=O)[C@@H]([C@H](O)C2CCCCC2)NC(=O)C12CCN(Cc1ccc(Oc3ccc(C(=O)O)cc3)cc1)CC2` here?
The outcome was “inactive”.

For `c1ccc2cc3ccccc3cc2c1`, which outcome is on record?
The outcome was “inactive”.

For `CCCc1ccccc1`, which outcome is on record?
The outcome was “inactive”.

For `O=C1CN(N=Cc2ccc([N+](=O)[O-])o2)C(=O)N1`, which outcome is on record?
The outcome was “inactive”.

For `CCCOc1ccc(S(=O)(=O)N2CCN(CC)CC2)cc1-c1nc2c(CC)n(Cc3ccccn3)nc2c(=O)[nH]1`, which outcome is on record?
The outcome was “inactive”.

For `Cn1c(=O)c2[nH]cnc2n(C)c1=O`, which outcome is on record?
The outcome was “inactive”.

Which outcome does the source give for `CCCCCCCC/C=C\CCCCCCCC(=O)OC[C@@H](O)[C@H]1OC[C@H](O)[C@H]1O` here?
Its outcome is “inactive”.

With `CCCCCCCCCCCCCCCCOS(=O)(=O)O` as the compound, how does the outcome read?
The outcome was “inactive”.

With `NC(=O)NN=Cc1ccc([N+](=O)[O-])o1` as the compound, how does the outcome read?
The outcome was “inactive”.

For `c1ccc2ncccc2c1`, which outcome is on record?
Its outcome is “inactive”.

For `COc1cc(C(C)C)c2c(c1)S(=O)(=O)N(COc1cc(=O)n3cccc(OCCN4CCCCC4)c3n1)C2=O`, which outcome is on record?
Its outcome is “inactive”.

With `OCc1ccccc1` as the compound, how does the outcome read?
The outcome was “inactive”.

Which outcome does the source give for `NNC(=O)c1ccncc1` here?
The outcome was “inactive”.

For `O=C(O)c1cccc(C(=O)O)c1`, which outcome is on record?
Its outcome is “inactive”.

With `COCc1nnc(-c2ccc[n+]([O-])c2)n1-c1c(Cl)c(Cl)cc2[nH]c(=O)c(=O)[nH]c12` as the compound, how does the outcome read?
The outcome was “inactive”.

With `C[C@]12C=CC(=O)C=C1CC[C@H]1[C@@H]3C[C@@H](O)[C@](O)(C(=O)CO)[C@@]3(C)C[C@H](O)[C@@]12F` as the compound, how does the outcome read?
Its outcome is “inactive”.

With `Cc1nc(-c2ccccn2)ncc1C(=O)Nn1cc(C)c2cc(F)ccc21` as the compound, how does the outcome read?
Its outcome is “inactive”.

Which outcome does the source give for `OC(CCl)CCl` here?
The outcome was “inactive”.

Which outcome does the source give for `OC[C@H]1O[C@@](CO)(O[C@H]2O[C@H](CO)[C@@H](O)[C@H](O)[C@H]2O)[C@@H](O)[C@@H]1O` here?
Its outcome is “inactive”.

With `NC(N)=O` as the compound, how does the outcome read?
Its outcome is “inactive”.

With `CCCCCCCC1CCC(=O)O1` (stereo not drawn) as the compound, how does the outcome read?
The outcome was “inactive”.

For `O=C(O)[C@H](O)[C@@H](O)C(=O)O`, which outcome is on record?
Its outcome is “inactive”.
